In PubChem BioAssay one finds z-score and composite z-score data, which are given here for 13 molecules.

Assay [1] can be described thus: resazurin metabolic signal in HepG2 cells – cell-based, resazurin fluorescence, 24 h, PK04 Diversity Set, profiling panel (AID 1172). Further: test concentration not given here. The following applies: HepG2 viability, higher = more signal. Background: Alamar Blue is a resazurin reagent that responds to reducing activity.
A short description of assay [2]: budding yeast growth changes without added modifier – OD600, strain BY4716, 24 h, basal condition, primary screen (AID 1173). The following applies: S. cerevisiae BY4716 growth, OD600, 24 h; higher = more signal, called active from +8 up or from −8 down.
Assay [3] is described as follows: viability profiling in MM1S myeloma cells – cell-based, resazurin fluorescence, basal, 24 h, PK04 Diversity Set, profiling panel (AID 1174).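 Further: MM1S multiple myeloma cell line; test concentration not given here.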 The conditions noted are these: higher = more signal, called active from +8 up or from −8 down.
Assay [4] deals with Dihydroorotate dehydrogenase (quinone), mitochondrial (Plasmodium falciparum (isolate 3D7)) (UniProt Q08210). The assay can be described thus: inhibition of P. falciparum DHODH – biochemical, C-terminal His tag, absorbance 600 nm, primary screen (AID 1175).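 Further: recombinant parasite enzyme with a five histidine tag at its C terminus; test concentration not given here.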 The following applies: PfDHODH enzyme, DCIP absorbance 600 nm; higher = more signal, called active from +8 up or from −8 down.
Dihydroorotate dehydrogenase (quinone), mitochondrial (Plasmodium falciparum (isolate 3D7)), sequence (Q08210 whole entry, looked up): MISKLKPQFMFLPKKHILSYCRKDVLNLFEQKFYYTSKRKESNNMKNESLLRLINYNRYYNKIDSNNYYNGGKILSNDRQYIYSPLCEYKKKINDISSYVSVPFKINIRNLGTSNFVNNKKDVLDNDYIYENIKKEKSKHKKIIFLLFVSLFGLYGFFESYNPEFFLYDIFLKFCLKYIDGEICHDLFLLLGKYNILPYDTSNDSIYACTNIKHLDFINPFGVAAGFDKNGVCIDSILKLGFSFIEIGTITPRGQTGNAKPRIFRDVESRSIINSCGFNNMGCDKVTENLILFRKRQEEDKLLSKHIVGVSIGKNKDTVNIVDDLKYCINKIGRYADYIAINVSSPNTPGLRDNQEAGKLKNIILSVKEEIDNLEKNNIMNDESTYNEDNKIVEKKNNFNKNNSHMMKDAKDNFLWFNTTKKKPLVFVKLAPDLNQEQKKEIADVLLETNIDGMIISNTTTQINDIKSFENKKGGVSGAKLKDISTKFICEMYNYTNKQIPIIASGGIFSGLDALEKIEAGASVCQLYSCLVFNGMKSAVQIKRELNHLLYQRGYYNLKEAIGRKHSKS

Assay [5] can be described thus: inhibition of PAO1 biofilm formation – strain PAO1, LB-PBS medium, absorbance 600 nm, primary screen (AID 1176). Further: test concentration not given here. The conditions noted are these: P. aeruginosa PAO1 growth/biofilm, A600, 12 h; higher = more signal.
Assay [6] in a line: growth modulation of vineyard yeast isolate – strain RM11-1a, OD600, basal, 24 h, primary screen (AID 1177).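 Further: cultures grown under basal conditions with no added stressor; test concentration not given here.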 The following applies: S. cerevisiae RM11-1a growth, OD600, 24 h; higher = more signal, called active from +8 up or from −8 down.
Assay [7] can be described thus: growth of efflux-deficient E. coli DRC39 – strain DRC39, OD650, 24 h, E. coli filamentation inducers, primary screen (AID 1178).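 Further: growth measured as culture turbidity by optical density at 650 nm; test concentration not given here.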 The conditions noted are these: E. coli DRC39 acrAB, higher = more signal, called active from +8 up or from −8 down.
Assay [8] in a line: growth of efflux-deficient E. coli DRC39 – strain DRC39, OD650, 48 h, E. coli filamentation inducers, primary screen (AID 1179).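 Further: screen aims at cell division blockers that make cells filament.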 The conditions noted are these: E. coli DRC39 delta-acrAB growth, higher = more signal, called active from +8 up or from −8 down.
A short description of assay [9]: viability profiling in RPMI8226 myeloma cells – cell-based, resazurin fluorescence, basal, 24 h, PK04 Diversity Set, profiling panel (AID 1180).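 Further: RPMI8826 multiple myeloma cell line at 5000 cells per well; test concentration not given here.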 The conditions noted are these: higher = more signal.
In assay [10] the target is E3 ubiquitin-protein ligase XIAP (Homo sapiens) (UniProt P98170). The assay can be described thus: small molecules binding XIAP protein – biophysical, small-molecule microarray, fluorescence 635 nm, primary screen (AID 1181).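 Further: score merges 667 nm emission and signal to noise over triplicate slides.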 The following applies: higher = more signal.
E3 ubiquitin-protein ligase XIAP (Homo sapiens), sequence (P98170 whole entry, looked up): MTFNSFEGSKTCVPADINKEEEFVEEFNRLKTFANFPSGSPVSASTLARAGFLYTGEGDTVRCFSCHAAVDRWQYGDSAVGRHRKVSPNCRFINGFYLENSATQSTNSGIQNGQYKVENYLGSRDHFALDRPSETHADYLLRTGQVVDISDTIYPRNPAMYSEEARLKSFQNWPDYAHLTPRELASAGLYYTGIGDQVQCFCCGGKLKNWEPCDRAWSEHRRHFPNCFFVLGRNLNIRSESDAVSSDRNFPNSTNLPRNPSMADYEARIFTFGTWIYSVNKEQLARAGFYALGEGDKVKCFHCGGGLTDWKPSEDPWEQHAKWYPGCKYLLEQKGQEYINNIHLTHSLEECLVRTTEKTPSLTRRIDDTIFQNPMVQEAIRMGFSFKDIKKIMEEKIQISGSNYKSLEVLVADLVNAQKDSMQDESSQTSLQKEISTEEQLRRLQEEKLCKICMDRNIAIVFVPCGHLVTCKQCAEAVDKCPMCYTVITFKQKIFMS

Molecules are shown by their SMILES. Activity calls are given as the source filed them. Unless noted, how the calls were made is not given here.

For the molecule `C=C(CCCC)C(=O)CC[C@H](OC(=O)c1ccccc1-c1ccccc1C(=O)O)c1cccc(OCCO)c1`, the z-score in assay [1] is -1.01; in [2], -1.21 (inactive); in assay [3] it was -0.821 (inactive); in [5], 1.09 (inactive); in assay [6] it was 0.0742 (inactive); in [7], -0.778 (inactive). The z-score in assay [8] is -0.689 (inactive); in assay [9], -0.432. For the same molecule, the composite z-score is -0.347 (inactive) in [4] and -0.138 in [10].

In the case of `O=C1N(Cc2ccccc2)Cc2ccccc2C[C@@]12COC(c1ccc(OCCCO)cc1)=N2`, the z-score in assay [1] was 0.775; in assay [2], 0.842 (inactive); in assay [3] it was -8.43 (active); in [5], -0.289 (inactive); in [6], 4.69 (inactive); in assay [7], 1.42 (inactive). Further, the z-score in [8] is 0.0613 (inactive); in [9] it was -2.81. The composite z-score in assay [4] is 0.719 (inactive); in [10], -0.124.

Consider `O=C1O[C@H](c2ccccc2)[C@H](c2ccccc2)N2[C@H]1[C@@H](C(=O)N1CCCCCCC1)[C@]1(C(=O)Nc3ccc(C#CCCO)cc31)[C@H]2c1ccc(O)cc1`, for which the z-score in assay [1] is 0.546; in assay [2] it was 0.206 (inactive); in [3], 1.33 (inactive); in assay [5], 0.93 (inactive); in assay [6], 0.66 (inactive); in assay [7], 0.783 (inactive). The z-score in assay [8] is 0.721 (inactive); in [9], 0.838. Further, the composite z-score is -0.328 (inactive) in assay [4] and 2.21 in [10].

As to `Cc1cccc([C@H]2C[C@H]3C(Br)=C[C@@]2(CO)C(=O)[C@]32CO2)c1`, the z-score in [1] is 0.888; in assay [2], -5.63 (inactive); in assay [3], -0.398 (inactive); in assay [5], 0.343 (inactive); in assay [6], -0.169 (inactive); in assay [7] it was 0.258 (inactive). Further, the z-score in assay [8] is 0.294 (inactive); in assay [9], 0.214. In addition, the composite z-score in assay [4] was -0.287 (inactive); in assay [10], 0.273.

For the molecule `COc1c(C)cc(-c2nc(-c3ccccc3)c3c(c2C)CO[Si]3(C(C)C)C(C)C)cc1C`, the z-score in assay [1] was 1.16; in [2], 0.709 (inactive); in [3], 0.032 (inactive); in assay [5] it was 0.845 (inactive); in assay [6], -0.0161 (inactive); in assay [7], 0.187 (inactive). Besides, the z-score was 0.135 (inactive) in assay [8] and 0.199 in [9]. The composite z-score in assay [4] was 0.08 (inactive); in [10] it was 0.53.

Turning to `CC(=O)NCCCC[C@@H]1NC(=O)[C@H]2C[C@@H](C(=O)NCCCCCN)[C@@H](c3ccc(O)cc3)N2C1=O`, the z-score in [1] is -0.508; in assay [2], 1.26 (inactive); in assay [3], -0.336 (inactive); in assay [5] it was -0.13 (inactive); in assay [6], 1.08 (inactive); in assay [7], -0.496 (inactive). The figures for the z-score in assay [8] and in [9] were -0.696 (inactive) and -0.121, respectively. Besides, the values for the composite z-score in [4] and in assay [10] were 0.538 (inactive) and -0.224, respectively.

On to `C=C(C(=O)CC[C@H](OC(=O)c1ccccc1-c1ccccc1C(=O)O)c1ccc(OCCO)cc1)C(C)C`, for which the z-score was 0.0716 in assay [1]; -1.02 (inactive) in assay [2]; -0.22 (inactive) in assay [3]; 0.509 (inactive) in assay [5]; -0.711 (inactive) in [6]; -0.0716 (inactive) in assay [7]. The z-score in assay [8] is -0.698 (inactive); in assay [9] it was 0. The composite z-score in assay [4] is -0.311 (inactive); in [10], 0.125.

On to `COc1ccc(C(O)C2C=CC3C(=O)N(c4ccccc4)C(=O)C3N2Nc2ccccc2F)c2ccccc12` (stereo not given), for which the z-score in assay [1] was -1.83; in assay [2], -1.71 (inactive); in assay [3], -0.042 (inactive); in assay [5], 1.15 (inactive); in [6] it was -0.0824 (inactive); in assay [7] it was -0.203 (inactive). The z-score in assay [8] was -0.617 (inactive); in [9], 0.0565. The composite z-score in assay [4] is -0.588 (inactive); in [10], 0.253.

Take `CN1C2C=C(c3ccc(CO)cc3)C(C3C(=O)N(C(N)=O)C(=O)C32)C1C1CC1` (stereo not given): the z-score in assay [1] is -0.41; in assay [2] it was 1.31 (inactive); in assay [3], -0.611 (inactive); in assay [5], 0.354 (inactive); in [6] it was 0.718 (inactive); in assay [7], 0.0605 (inactive). Moreover, the figures for the z-score in assay [8] and in assay [9] were 0.213 (inactive) and -0.641, respectively. Moreover, the composite z-score in assay [4] was 0.437 (inactive); in [10], -0.0745.

In the case of `C=CCC(OC(C)=O)[C@@H]1[C@@H](N(Cc2cccc3ccccc23)C(=O)c2ccc(C)cc2)c2cc(OCCCO)ccc2N1C(=O)Cc1ccc2ccccc2c1` (stereo not given in full), the z-score in assay [1] is 0.0546; in [2] it was -1.34 (inactive); in [3], 0.802 (inactive); in assay [5] it was 0.0642 (inactive); in [6] it was -1.31 (inactive); in assay [7], 0.72 (inactive). Moreover, the z-score in assay [8] is 1.28 (inactive); in [9], 0.608. The composite z-score in assay [4] was -2.08 (inactive); in [10] it was 0.0264.

With `CCCCN1CC=CC23O[C@@H]4/C=C\CCC(C)OC(=O)C4[C@H]2C(=O)N(CCO)[C@@H]3C1=O` (stereo not given in full), the z-score is 1 in assay [1]; 0.256 (inactive) in [2]; 0.498 (inactive) in assay [3]; 0.0279 (inactive) in assay [5]; -0.348 (inactive) in [6]; 0.32 (inactive) in [7]. For the same molecule, the z-score in assay [8] is -0.178 (inactive); in [9], 0.82. Besides, the composite z-score was -0.252 (inactive) in assay [4] and 0.0026 in assay [10].

Turning to `[N-]=[N+]=NCc1ccccc1[C@H]1OC(c2ccc(OCCCO)cc2)=N[C@@]1(Cc1ccccc1N=[N+]=[N-])C(=O)N1CCOCC1`, the z-score in [1] was -0.317; in assay [2] it was -0.783 (inactive); in [3], -2.46 (inactive); in assay [5], 0.438 (inactive); in [6], 1.43 (inactive); in [7] it was -0.33 (inactive). For the same molecule, the z-score in assay [8] was -0.799 (inactive); in assay [9] it was -2.58. Besides, the results for the composite z-score in assay [4] and in assay [10] were 1.03 (inactive) and 0.122, respectively.

With `COC(=O)[C@@]1(Cc2ccc(OC)cc2)[C@@H]2[C@@H](CC(=O)[C@H]2CC(=O)C(=O)N(C)C)CN1C(=O)c1ccccc1`, the z-score in [1] was -0.54; in [2] it was 1.05 (inactive); in assay [3] it was -2.89 (inactive); in assay [5], 1.02 (inactive); in assay [6], 0.415 (inactive); in assay [7], 0.243 (inactive). Further, the z-score is 0.358 (inactive) in assay [8] and -4.19 in assay [9]. Moreover, the composite z-score in assay [4] is -0.284 (inactive); in assay [10] it was 0.489.
